Where “and” joins values, the source holds several entries; their conditions need not be identical. Equal values may be shown once. Out of some 16,000 compounds screened, about 2,600 (16%) were called active. Not shown: some 20% with an inconclusive outcome. The list is a sample of the results. Unmarked numbers belong to inactive results. The call rests on the fitted dose curve; in most records, active means well fitted curve in the direction sought with a large enough effect; inconclusive means small, poorly fitted or top-dose-only effect, or effect the other way; inactive means no such curve, though single readings can be large or run the other way.
On the % scale 0 is the no-effect control and ±100 the full control effect.

In this experiment the target is Cytochrome P450 2D6 (Homo sapiens) (UniProt P10635). Kind of experiment: Cytochrome panel assay with activity outcomes. As to conditions: recombinant CYP, pro-luciferin dealkylation, luminescence, p450-cyp2d6; series mostly up to 57.1 µM; activity, negative = inhibition: at the top concentration.
Cytochrome P450 2D6 (Homo sapiens), sequence (P10635 whole entry, looked up): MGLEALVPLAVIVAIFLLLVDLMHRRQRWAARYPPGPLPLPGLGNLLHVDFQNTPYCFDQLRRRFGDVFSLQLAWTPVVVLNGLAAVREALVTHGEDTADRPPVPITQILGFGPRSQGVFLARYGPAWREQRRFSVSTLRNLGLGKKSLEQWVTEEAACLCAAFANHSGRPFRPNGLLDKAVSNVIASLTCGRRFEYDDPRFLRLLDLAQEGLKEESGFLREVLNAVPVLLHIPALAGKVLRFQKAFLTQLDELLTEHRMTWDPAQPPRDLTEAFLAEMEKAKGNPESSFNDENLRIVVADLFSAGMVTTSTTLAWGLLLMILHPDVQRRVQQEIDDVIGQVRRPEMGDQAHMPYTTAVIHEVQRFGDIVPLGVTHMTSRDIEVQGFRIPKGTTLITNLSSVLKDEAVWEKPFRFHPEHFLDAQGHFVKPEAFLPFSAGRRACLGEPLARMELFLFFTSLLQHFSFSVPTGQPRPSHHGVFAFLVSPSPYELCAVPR
With `COC(=O)[C@@H]1CC[C@H](C)[C@@H](c2ccc(C)cc2)N1C(=O)c1ccc(/C=N\OC[C@@H](O)[C@H]2O[C@H]3OC(C)(C)O[C@H]3[C@@H]2O)cc1`, the activity, negative = inhibition is 3.7% [at 11.4 µM].

For the compound `CCCCn1c(SC(C)C(N)=O)nc2cc(C(=O)OC)ccc2c1=O` (stereo not given), the “activity, negative = inhibition” value was 28.8%.

As to `O=C(NNC(=O)c1cc2cc3ccccc3nc2s1)c1cccc(Cl)c1`, the “activity, negative = inhibition” value is 15.3%.

Consider `Nc1c2c(=O)oc(-c3ccccc3)cc2nn1-c1ccccc1`, for which the AC50 was 5.01 µM (active).

On to `O=C(O)c1ccccc1/C=N\N=C1c2ccccc2-c2ccccc21`, for which the activity, negative = inhibition is 16.6% [at 11.4 µM].

As to `O=S(=O)(Nc1cccnc1Cl)c1ccc2c(c1)OCCO2`, the “activity, negative = inhibition” value is 0.444%.

As for `O=c1cnc2cnc(Nc3ccccc3)nc2n1CCc1ccccc1`, the “activity, negative = inhibition” value is -1.38%.

For the compound `CCOC(=O)c1[nH]c(C)c(C)c1C`, the “activity, negative = inhibition” value was -3.5%.

Consider `CCCCCc1nc2c(C#N)c(-c3ccc(Cl)cc3)ccn2n1`, for which the “activity, negative = inhibition” value was -15.8%.

On to `COCCn1c(=O)cnc2cnc(Nc3ccccc3)nc21`, for which the “activity, negative = inhibition” value is -5.45%.

On to `Cn1c(Oc2ccccc2)c(C=O)c2ccccc21`, for which the “activity, negative = inhibition” value is -8.7%.

Regarding `CCOC(=O)C1(S(=O)(=O)c2ccccc2)CCN(Cc2ccccc2)CC1`, the AC50 is 2 µM (active).

As to `CCS(=O)(=O)N1CCN(c2c(Cl)cccc2[N+](=O)[O-])CC1`, the “activity, negative = inhibition” value is -25.5%.

As for `COc1ccc2[nH]cc(CCNc3ncncc3-c3ccccc3OC)c2c1`, the AC50 was 1.26 µM (active).

Regarding `O=C(Oc1ccccc1)N1CCC2(CCCN(c3ccc(-c4ccccc4)cc3)C2)CC1`, the “activity, negative = inhibition” value is 3.39%.

Turning to `COc1ccccc1NC(=O)C1=C(C)Nc2nc(-c3ccc(N(C)C)cc3)nn2C1c1ccncc1` (stereo not given), the “activity, negative = inhibition” value is 0.163%.

On to `CC1(C)CC(=O)C(C(c2cccc(O)c2O)C2C(=O)CC(C)(C)CC2=O)C(=O)C1`, for which the activity, negative = inhibition was -12.6% [at 11.4 µM].

Turning to `C=CC[C@@H]1C=C[C@H](O/N=C(\C)CCN2CCCCc3nc(C)c(C)cc32)[C@H](CO)O1`, the AC50 – broadly, the midpoint of the concentration-response curve, whichever way the signal moves – is 3.98 µM (active).

For `Cc1ccc2nc(N/N=C\c3cccc(C)n3)cc(C)c2c1`, the half-maximal activity concentration (AC50) was 3.16 µM (active).

With `NNCCc1ccccc1`, the AC50 is 6.31 µM (active) and 2.51 µM (active).

Take `Clc1ccc(COn2c(-c3ccccc3)nc3ccccc32)cc1`: the AC50 was 15.8 µM (active).

On to `CCOc1ccc(OCC)c(-c2c(=O)n(OCc3ccc(C(C)(C)C)cc3)c3ccccc3[n+]2[O-])c1`, for which the “activity, negative = inhibition” value is -0.869%.

In the case of `CCOC(=O)c1sc(N(Cc2ccccc2)C(=O)CN2C(=O)CN(C)C2=O)nc1C`, the “activity, negative = inhibition” value was -26%.

For `N/C(=N\OC(=O)c1cc(-c2ccccc2)nc2ccccc12)c1ccc(Cl)cc1`, the “activity, negative = inhibition” value is -8.2%.

As for `CC(=O)OC1CCC(OC(C)=O)c2c1n([O-])c(C)c(C)[n+]2=O` (stereo not given), the “activity, negative = inhibition” value is 3.23%.

As for `CCOc1cc(/C=N/O)cc(Cl)c1OC`, the AC50 entry was “inactive”.

In the case of `Cc1cccc(C)c1NC(=O)CCN1C(=O)C2C3CCC(C3)C2C1=O` (stereo not given), the “activity, negative = inhibition” value is -0.973%.

Turning to `COc1cc(C)cc(OC)c1/C=C\C(=O)O`, the activity, negative = inhibition is 2.34% [at 11.4 µM].

As to `Cn1c(CNC(=O)Nc2ccccc2)nnc1SCc1ccccc1`, the “activity, negative = inhibition” value is -8.99%.

With `CN(C)c1ncc2ncc(=O)n(CCC#N)c2n1`, the “activity, negative = inhibition” value was 3.67%.

With `CCCCCOC(=O)c1c(N)n(CCOC)c2nc3ccccc3nc12`, the AC50 was 25.1 µM (active).

For `CCN1CCC[C@@H]1CNC(=O)c1cc(S(N)(=O)=O)ccc1OC`, the “activity, negative = inhibition” value is -10.7%.

Turning to `CC(=O)Nc1sc2c(c1CN1CCN(C)CC1)CCCC2`, the AC50 was 12.6 µM (active).

`CC(C)=NNc1ncnc2nc[nH]c12`: the activity, negative = inhibition was 12.8% [at 11.4 µM].

Take `CS(=O)(=O)N1CCC2(CC1)CN(c1ccc(-c3ccccc3)cc1)C2`: the “activity, negative = inhibition” value is 19.1%.

`CN(C)C(=O)c1ccc(-c2cc(N(C)Cc3ccco3)ncn2)cc1`: the “activity, negative = inhibition” value is -13.6%.

Regarding `COCCNc1ncnc2ccc(-c3c(C)noc3C)cc12`, the “activity, negative = inhibition” value is -2.91%.

As to `CSc1nc(C)c(CCOC(=O)c2cccc(C)c2)c(=O)[nH]1`, the “activity, negative = inhibition” value was -2.28%.

`Cc1ccc(N=Nc2c(=O)[nH]n3c(C)cc(C)nc23)cc1`: the “activity, negative = inhibition” value is 25.6%.

As for `O=C(N/N=C1/C[C@@H](O)[C@@H](O)[C@@H]2[C@H]3C(=O)N(c4ccc(F)cc4F)C(=O)[C@@H]3CC[C@H]12)OCc1ccccc1`, the activity, negative = inhibition is -17.3% [at 11.4 µM].

With `CCCCOc1ccccc1C1CC(=O)NC2=C1C(=O)CCC2` (stereo not given), the “activity, negative = inhibition” value is -1.31%.

With `O=C1/C(=C/c2cccnc2)SC(=S)N1Cc1ccco1`, the activity, negative = inhibition is -20.9% [at 11.4 µM].

As to `CNc1ncnc2c1ncn2[C@H]1C[C@H](OP(=O)(O)O)[C@H](COP(=O)(O)O)O1`, the half-maximal activity concentration (AC50) was 5.01 µM (active).

For `CC(C)(C)c1ccc(C2CC2C(=O)N/N=C\c2cc3ccccc3nc2Cl)cc1` (stereo not given), the “activity, negative = inhibition” value was 14.5%.

In the case of `CCOc1[nH]n(-c2ccc(Cl)cc2)c(=O)c1C=Nc1ccc(O)cc1`, the “activity, negative = inhibition” value is 11.1%.

Regarding `COC(=O)CC1C(=O)NCCN1C(=O)Nc1ccc(Cl)cc1` (stereo not given), the “activity, negative = inhibition” value was 4.56%.

In the case of `CNCCCC1c2ccccc2C=Cc2ccccc21`, the AC50 was 15.8 µM (active) and 3.98 µM (active).

Consider `Cc1nn(Cc2c(Cl)cccc2Cl)c(C)c1NC(=O)c1cnn2c(C(F)F)cc(-c3ccccc3)nc12`, for which the “activity, negative = inhibition” value is -9.88%.

On to `CN(C)S(=O)(=O)c1nc(Cl)c2[nH]cnc2n1`, for which the activity, negative = inhibition is 9.4% [at 11.4 µM].

`CC(C)c1nc2oc3ccccc3c(=O)c2c(=O)n1-c1ccccc1`: the “activity, negative = inhibition” value was 1.39%.
